An excerpt weighted towards active compounds, which were near 4.8% of everything screened.
DAX1 inh-1 – DAX1 (NR0B1) inhibitors, primary screen, cell-based, HEK293, Gal4-DAX1, luciferase luminescence. 340,000 tested, 0.99% active. Nuclear receptor subfamily 0 group B member 1 (Homo sapiens), P51843. inhibition, % at 6.75 µM. HEK293 Gal4-DAX1 luciferase reporter;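 active means inhibition above the mean over all tested compounds plus 3 SD, cut at about 4.2% in these data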;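 further: inhibition shows as a rise in luminescence from relieved DAX1 repression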
Target sequence (P51843 207-470 limits assumed): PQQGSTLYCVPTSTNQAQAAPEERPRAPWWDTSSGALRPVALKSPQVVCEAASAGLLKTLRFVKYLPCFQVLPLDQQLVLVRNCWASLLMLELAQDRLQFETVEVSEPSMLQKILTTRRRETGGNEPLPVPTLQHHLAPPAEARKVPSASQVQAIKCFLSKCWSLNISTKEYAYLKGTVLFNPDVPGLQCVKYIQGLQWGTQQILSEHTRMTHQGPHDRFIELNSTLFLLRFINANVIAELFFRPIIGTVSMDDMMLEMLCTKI
DAX1 inh-2 – DAX1 (NR0B1) inhibitors on StAR promoter, primary screen, cell-based, luminescence, SF-1 (NR5A1), full-length DAX-1; HEK293T StAR-luciferase reporter, SF-1/DAX-1 repression relief; inhibition, % at 6.8 µM; 370,000 tested, 1.1% active;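 active means inhibition above the mean over all tested compounds plus 3 SD, cut at about 3.6% in these data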;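 further: higher inhibition means more luminescence from relief of DAX-1 repression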
ssDAF-12 act – S. stercoralis DAF-12 nuclear receptor activators, primary screen, cell-based, luminescence, HEK293, GRIP1 co-expression, lit1-tk-luc | AID 652126, 2013 | 370,000 tested, 1% active | activation, % at 6.8 µM | Nuclear hormone receptor DAF-12 (Strongyloides stercoralis) | HEK293 ssDAF-12/GRIP1 lit1-tk-luc reporter; % of 3 µM dafachronic acid response;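 active means activation above the mean over all tested compounds plus 3 SD, cut at about 0.9% in these data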
SMARCA2 activ – SMARCA2 (BRM) function activators, primary screen, cell-based, luminescence, high throughput; MG213 cells, MMTV-luciferase reporter, dexamethasone, overnight; activation, % at 9.1 µM; 370,000 tested, 1% active; AID 652017, 2013; in the data active means activation above about 7.8%
hgDAF-12 ag – H. glycines DAF-12 receptor agonists, primary screen, cell-based, luminescence, HEK293, GAL4 fusion, UAS-luciferase | Nuclear hormone receptor DAF-12 (Heterodera glycines), GAL4 fusion | HEK293 GAL4-hgDAF12 UAS-luciferase reporter, agonist luminescence; normalized to butyrate control | activation, % at 6.8 µM | 370,000 tested, 1.8% active;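 active means activation above a cutoff set at the mean of all screened compounds plus 3 SD, cut at about 10% in these data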
hcDAF12 agonist – H. contortus DAF-12 nuclear receptor activators, primary screen, cell-based, luminescence, HEK293, lit1-tk-luc reporter; HEK293 hcDAF-12 lit1-tk-luc reporter; 0% DMSO, 100% Δ7-dafachronic acid; activation, % at 6.8 µM; 370,000 tested, 1.4% active; AID 652067, 2013;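 active means activation above the mean of all tested compounds plus 3 SD, cut at about 5.5% in these data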
hgDAF12 ag – H. glycines DAF-12 receptor agonists, confirmation, cell-based, luminescence, HEK293, GAL4-LBD fusion; shares compounds with hgDAF-12 ag; HEK293 GAL4-hgDAF12 luciferase reporter, agonist mode; percent of butyrate response; activation, % at 6.8 µM; 3,300 tested, 80% active;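 active means mean activation over triplicate wells above the hit cutoff derived from the earlier primary screen, cut at about 11% in these data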
LXR ag 2 – LXR agonists, Gal4 luciferase reporter, confirmation, counter-screen for hgDAF-12 agonist project, cell-based, luminescence, HEK293, H. glycines campaign; activation, % at 6.8 µM; 24 h; 3,300 tested, under 10 active; shares compounds with hgDAF-12 ag;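 active means mean activation of the triplicate above a set limit carried over from the primary screen, none filed active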
Of the large screens only hits and unclear results are named; the others gave an inactive call (follow-up assays come after a bar, where shown).

Cc1ccc(-c2nc3ccccn3c2C=O)cc1	hgDAF-12 ag 14, hcDAF12 agonist 5.8 | hgDAF12 ag 12 | LXR ag 2 inactive
CC1(C)CC(=O)C(c2c[nH]c3ccccc23)C(=O)C1	none
Cc1ccc(SCc2ccc(C(=O)Nc3nccs3)o2)cc1	none
O=C(CSc1ccc(-c2ccccn2)nn1)NCc1ccc(Cl)cc1	none
Cc1ccc(C(=O)Nc2nnc(-c3ccco3)o2)cc1C	ssDAF-12 act 1.1, hgDAF-12 ag 14 | hgDAF12 ag inactive | LXR ag 2 inactive
CCc1ccc(NC(=O)c2ccccc2SC)cc1	hgDAF-12 ag 15.9 | hgDAF12 ag inactive | LXR ag 2 inactive
O=C1C=CC(=O)N1CCCCCCN1C(=O)C=CC1=O	none (no result: DAX1 inh-1)
Cc1cccc(C)c1OCc1cc(C(=O)NCc2ccc(Cl)s2)no1	none
Fc1ccccc1Cn1nnc(-c2ccc3c(c2)OCO3)n1	DAX1 inh-2 3.7, ssDAF-12 act 1.3, hgDAF-12 ag 14 | hgDAF12 ag 19 | LXR ag 2 inactive
O=C(CSC1=NCCS1)N1N=C(c2cccs2)CC1c1ccc(F)cc1 (stereo not given)	none
O=C(Nc1cccc(F)c1)Nc1nnc([C@@H]2C[C@H](O)[C@@H](CO)O2)s1	none (no result: DAX1 inh-1)
CC(=O)Cn1cnc2c(cnn2-c2ccc(C)c(C)c2)c1=O	hgDAF-12 ag 15 | hgDAF12 ag 12 | LXR ag 2 inactive
CS(=O)(=O)NN1C(=O)c2ccccc2NC1c1ccccc1F (stereo not given)	none
O=C(N/N=C/C(Br)=C/c1ccccc1)c1cccs1	DAX1 inh-1 4.5, hgDAF-12 ag 23.7 | hgDAF12 ag 14.9 | LXR ag 2 inactive
COc1ccc(C)cc1NC(=O)C(C)N1CCOCC1 (stereo not given)	none
Cn1c(=O)cc(OCC(=O)NCCC2=CCCCC2)c2ccccc21	none
CCOC(=O)/C=C/c1cccc(OC)c1O	DAX1 inh-2 3.8, hgDAF-12 ag 14 (no result: DAX1 inh-1) | hgDAF12 ag 14 | LXR ag 2 inactive
Cc1cc(OCC(=O)N2CCOCC2)ccc1[N+](=O)[O-]	DAX1 inh-1 5.2, hgDAF-12 ag 15.1 | hgDAF12 ag inactive | LXR ag 2 inactive
Cc1nc(-c2ccc(NC(=O)c3ccccc3C)cc2)cs1	hgDAF-12 ag 20 | hgDAF12 ag 16 | LXR ag 2 inactive
Cc1ccc(NC2=Nc3ccccc3CC2)cc1	hgDAF-12 ag 14, hcDAF12 agonist 6.3 | hgDAF12 ag 17 | LXR ag 2 inactive
COCCSc1nnc(NS(=O)(=O)Cc2ccccc2)s1	none
Cc1ccccc1NC(=O)c1nnn(-c2ccc3c(c2)OCCO3)c1N	none
Cc1cc(C)cc(NC(=S)NC2CC3CCC(C2)N3Cc2ccco2)c1 (stereo not given)	none
Cc1ccn2cc(-c3cccc(NS(C)(=O)=O)c3)nc2c1	hgDAF-12 ag 13.7 | hgDAF12 ag 10.9 | LXR ag 2 inactive
O=C(OCC#CCSc1nnc(-c2cccc3ccccc23)o1)c1ccc(Br)cc1	none
O/N=C/c1ccc(OCc2ccccc2)c(Cl)c1	DAX1 inh-1 5.0, ssDAF-12 act 1.4, hgDAF-12 ag 15 | hgDAF12 ag 13 | LXR ag 2 inactive
CCCCc1ccc(Nc2ncnc3nc[nH]c23)cc1	hgDAF-12 ag 13.4 | hgDAF12 ag inactive | LXR ag 2 inactive
Cc1ccsc1/C=N/NC(=O)c1cccs1	hgDAF-12 ag 15.2 | hgDAF12 ag inactive | LXR ag 2 inactive
COc1ccc(NC(=O)C2CCN(C(=O)c3ccccc3)CC2)cc1OC	none
O=C(CSC(=S)N1CCSCC1)c1ccc(Cl)cc1	hgDAF-12 ag 13.3 | hgDAF12 ag 13.5 | LXR ag 2 inactive
CC1CCc2c(C(=O)NCc3ccccn3)csc2C1 (stereo not given)	hgDAF-12 ag 17 | hgDAF12 ag inactive | LXR ag 2 inactive
COc1cc(C(c2c(O)nc(SC)[nH]c2=O)c2c(O)nc(SC)[nH]c2=O)cc(OC)c1OC	none
CCc1ccc(-c2cn3c(n2)SCC3)cc1	DAX1 inh-2 4.0, hgDAF-12 ag 16.4 | hgDAF12 ag 14.4 | LXR ag 2 inactive
CCn1c(SCc2nc3ccccc3s2)nnc1-c1cccs1	none
COc1ccc(COc2ncnc3ccc(Br)cc23)cc1F	none
Cc1ccsc1/C=N/NC(=O)c1ccncc1	none
CC1Cc2ccccc2N1C(=O)Cn1cc([N+](=O)[O-])ccc1=O (stereo not given)	none
Cc1ccc2c(c1)N(CC(=O)NCCCN1CCCCC1C)C(=O)c1cccnc1O2 (stereo not given)	none
CSCCNC(=O)c1ccc(C(C)(C)C)cc1	ssDAF-12 act 1.1, hgDAF-12 ag 16 | hgDAF12 ag 16 | LXR ag 2 inactive
COc1cc(O)cc2cc3c(c(O)c12)C(=O)CC(C)(O)O3 (stereo not given)	hgDAF-12 ag 15 | hgDAF12 ag inactive | LXR ag 2 inactive
Cc1cc(C(=O)CSc2nncn2C)c(C)n1-c1ccccc1	hgDAF-12 ag 16 | hgDAF12 ag 16 | LXR ag 2 inactive
Cn1nnnc1NCc1cccc(Cl)c1	none
CC(/C=C/c1ccc2c(c1)OCO2)=N/NC(=O)C1COc2ccccc2O1 (stereo not given)	none (no result: DAX1 inh-1)
COC(=O)Nc1c(-c2ccccc2)nc2ccc(Cl)cn12	none
NC(=N\N=Cc1ccco1)/C(N)=N/N=Cc1ccco1	none
Cc1cc(N2CCOCC2)ccc1/C=C1/SC(=O)NC1=O	hgDAF-12 ag 16 | hgDAF12 ag inactive | LXR ag 2 inactive
CCC/C(=N/NC(=O)c1cccc(Cl)c1)c1ccccc1	hgDAF-12 ag 17 | hgDAF12 ag inactive | LXR ag 2 inactive

Screening results (PubChem BioAssay)
